Data: PubChem BioAssay (NCATS)
Results filed as inconclusive are left out. Activity calls are given as the source filed them. Calls follow the shape of the dose curve; as a rule, active = well fitted inhibition curve with a large enough effect; inconclusive = small, poorly fitted or top-dose-only effect; inactive = flat fitted curve, though single readings scatter.

tested on: CRL-7250; experiment: qHTS assay to identify novel small-molecules to repurpose for Merkel cell carcinoma treatment (AID 1296009); details: MCC and control cell lines, CellTiter-Glo viability, 72 h; series mostly up to 92 µM; activity change, negative = cytotoxicity: at the top concentration; also: nearly all actives have a fitted effect of over 60% in size
Procedure, shortened: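 72 hr, 37 degree celsius; NPC 8-pt / MIPE 11-pt dose response; compound pinned in DMSO; CellTiter-Glo, 10 min RT, luminescence; normalized to no-cell and DMSO controls.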

SMILES | outcome
Nc1ncnc2c1ncn2[C@H]1O[C@@H](C(=O)N2CCN(CC(=O)Nc3cccc4c3CNC4=O)CC2)[C@H](O)[C@@H]1O | inactive
COc1cccc(CN(C(=O)CC(C)(C)C)[C@H]2C[C@H](C(=O)N3CCNCC3)N(Cc3ccc4c(c3)OCO4)C2)c1 | inactive
CCC/C=C1\OC(=O)C2=C1CCC(O)C2O (stereo not given) | inactive
O=c1c2cccnc2n(-c2cccc([N+](=O)[O-])c2)c(=O)n1Cc1ccncc1 | inactive
CC(=O)NC(CCC(=O)O)C(=O)NCCc1ccc(O)cc1 (stereo not given) | inactive
C[C@@H]1[C@H]2[C@H](O[C@@H]3O[C@H](CO)[C@@H](O)[C@H](O)[C@H]3O)OC=C(C(=O)O)[C@H]2C[C@@H]1O | inactive
O=C(/C=C/c1ccc(O)cc1)OC[C@H]1O[C@H](O[C@@]2(CO)O[C@@H](CO)[C@H](O)[C@H]2O)[C@H](O)[C@@H](O)[C@@H]1O | inactive [at 17.4 µM]
CCC(O)(C(=O)OCc1ccccc1NC(=O)CCC(=O)O)C(C)O (stereo not given) | inactive
CC(=O)OC1C(OC(=O)c2ccccc2)C2C(C)(C)CCC(OC(C)=O)C2(C)C23CCC(C)(C2)C(=O)CC13 (stereo not given) | inactive [at 17.4 µM]
COc1cc2ncnc(Nc3cccc(O)c3)c2cc1OC | inactive
CSCC1OC(n2cnc3c(N)ncnc32)C(O)C1O (stereo not given) | inactive
CC1(C)CC[C@]2(C(=O)O[C@@H]3O[C@H](CO)[C@@H](O)[C@H](O)[C@H]3O)CC[C@]3(C)C(=CCC4[C@@]5(C)C[C@@H](O)[C@H](O)[C@](C)(C=O)C5CC[C@]43C)[C@@H]2[C@@H]1O (stereo not given in full) | inactive [at 17.4 µM]
O=C(/C=C/N1C[C@@H]2C[C@@H]1CN2c1ccccn1)c1ccccc1O | inactive
C=CC1(C)CC2CCC3C(C)(C(=O)O)CCCC3(C)C2=CC1=O (stereo not given) | inactive
O=C(OC[C@H]1O[C@@H](Oc2ccccc2COC(=O)C2(O)C=CCCC2O)[C@H](O)[C@@H](O)[C@@H]1O)c1ccccc1 (stereo not given in full) | inactive [at 17.4 µM]
CC(=O)/C=C/C1C(C)CC(O[C@@H]2O[C@H](CO)[C@@H](O)[C@H](O)[C@H]2O)CC1(C)C (stereo not given in full) | inactive
C[C@@H]1CC[C@]2(C(=O)O[C@@H]3O[C@H](CO)[C@@H](O)[C@H](O)[C@H]3O)CC[C@]3(C)C(=CCC4[C@@]5(C)C[C@@H](O)[C@H](O)[C@](C)(C(=O)O)C5CC[C@]43C)[C@@H]2[C@]1(C)O (stereo not given in full) | inactive [at 17.4 µM]
O=C(Nc1c(-c2cccs2)nc2ccccn12)c1ccc(Cl)cc1 | inactive
COCCOc1cnc2ccn([C@H](C)c3nnc4c(F)cc(-c5cnn(C)c5)cn34)c(=O)c2c1 | inactive
CC(/C=C/C1(O)C(C)(C)CC(O)CC1(C)O)OC1OC(CO)C(O)C(O)C1O (stereo not given) | inactive [at 17.4 µM]

SMILES | outcome
C[C@@H](CC[C@@H]1[C@@]2(C)CCCC(C)(C)C2CC[C@@]1(C)O)CC(=O)O (stereo not given in full) | inactive
CC1C(=O)CC2C3C(O)CC(C(=O)O)C12CC3(C)C (stereo not given) | inactive
C[C@@H]1O[C@@H](O[C@@H]2[C@@H](O)[C@H](O[C@H]3[C@H](O[C@H]4CC[C@@]5(C)C(CC[C@]6(C)C5CC=C5[C@@H]7CC(C)(C)CC[C@]7(C(=O)O[C@@H]7O[C@H](CO)[C@@H](O)[C@H](O)[C@H]7O[C@@H]7O[C@@H](C)[C@H](O[C@@H]8O[C@@H](C)[C@H](O)[C@@H](O)[C@H]8O)[C@@H](O)[C@H]7O)CC[C@]56C)[C@@]4(C)CO)O[C@H](C(=O)O)[C@@H](O)[C@@H]3O)O[C@H](CO)[C@H]2O)[C@H](O)[C@H](O)[C@H]1O (stereo not given in full) | inactive [at 9.27 µM]
CC(C)(C)c1ccc(C(=O)Nc2cn3cc(-n4ccnc4)ccc3n2)cc1 | inactive
Cn1c(SCC(=O)N2CCC[C@H]2C(=O)Nc2ccccc2-c2ccccc2)nc2ccccc21 | inactive
Cc1nnc(-c2ccc3occ(-c4ccc(S(C)=O)cc4)c3c2)o1 (stereo not given) | inactive
C=C[C@H]1[C@H](O[C@@H]2O[C@H](CO)[C@@H](O)[C@H](O)[C@H]2O)OC=C2C(=O)N3Cc4c([nH]c5ccccc5c4=O)[C@@H]3C[C@H]21 | inactive [at 17.4 µM]
CC1(C)CCCC2(C)C1C(O)C=C(CO)C2(O)CO (stereo not given) | inactive
COC(=O)[C@@H](NC(=O)[C@H](CC(C)C)NC(=O)N(Cc1ccccc1)C[C@@H](O)[C@H](Cc1ccccc1)NC(=O)OC(C)(C)C)C(C)C | inactive [at 9.27 µM]
COc1c(C(C)C)c(O)c(O)c2c1C(OC)[C@H]1OC(=O)[C@@]23CCCC(C)(C)[C@H]13 (stereo not given in full) | inactive
COC(=O)c1cc(OC)c(O[C@@H]2O[C@@H](C)[C@H](O)[C@@H](O)[C@H]2O)c(OC)c1 | inactive
Oc1ccc([C@H]2COc3cc(O)ccc3C2)cc1 | inactive
C[C@@H]1C(=O)OC[C@H]2C(C(=O)O)=C[C@@H]3CC(C)(C)C[C@]312 | inactive
NCCOCCOCCNC(=O)Cc1ccc(Nc2nc(NCc3ccc(F)cc3)nc(NCC3CCCCC3)n2)cc1 | inactive
OC[C@H]1O[C@@H](O[C@H]2[C@H](OCCc3ccccc3)O[C@H](CO)[C@@H](O)[C@@H]2O)[C@H](O)[C@@H](O)[C@@H]1O | inactive [at 17.4 µM]
COc1cc(O)cc(C)c1C(=O)OC1C(CO)OC(n2ccc(=O)[nH]c2=O)C1OC(C)=O (stereo not given) | inactive [at 17.4 µM]
Nc1c(-c2ccccc2)nc(Cl)c2c(O)n[nH]c(=O)c12 | inactive
COc1cc(/C=C/C(=O)O[C@H]2C[C@@H]3C(C(=O)O)=CO[C@@H](O[C@@H]4O[C@H](CO)[C@@H](O)[C@H](O)[C@H]4O)[C@@H]3[C@H]2C)ccc1O | inactive [at 17.4 µM]
COCC1OC(OC(C)(C)C2CCC3(C)C=C(C4CCC5C4(C)CC(O)C4OC(C(C)(C)O)CCC45C)CCC3O2)C(NC(C)=O)C(O)C1O (stereo not given) | inactive [at 17.4 µM]
CCC/C=C/C=C/C1CC(O)C2(O)C(=O)OCC12 (stereo not given) | inactive
